Experiments:
Assay in all cases: log2 ratio of Biotin-Ahx-Ub-VS probe labelling (fragment/DMSO); higher = less target engagement (more negative = stronger competition), active = hit call of the paper (q ≤ 0.05, log2 ratio ≤ -1)
Settings in all cases: compound concentration: 200 uM; treatment time: 3 h
USP34 = USP34 (UniProt Q70CQ2)
Summary of the method: (§1)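 The table lists average log2 ratios of fragment over vehicle, from an unpaired t-test on global-median-normalised Spectronaut label-free quantities. Proteins with ≥2 unique peptides were used. Samples were HEK293T lysate (495 µg) treated in triplicate with fragment at 200 µM or vehicle for 3 h, then with Biotin-Ahx-Ub-VS (0.5 µM final) for 1 h, with labelled DUBs NeutrAvidin-enriched and run by diaPASEF LC-MS/MS.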

USP36 = target: T1, USP36 (UniProt Q9P275)
T1 sequence (whole entry): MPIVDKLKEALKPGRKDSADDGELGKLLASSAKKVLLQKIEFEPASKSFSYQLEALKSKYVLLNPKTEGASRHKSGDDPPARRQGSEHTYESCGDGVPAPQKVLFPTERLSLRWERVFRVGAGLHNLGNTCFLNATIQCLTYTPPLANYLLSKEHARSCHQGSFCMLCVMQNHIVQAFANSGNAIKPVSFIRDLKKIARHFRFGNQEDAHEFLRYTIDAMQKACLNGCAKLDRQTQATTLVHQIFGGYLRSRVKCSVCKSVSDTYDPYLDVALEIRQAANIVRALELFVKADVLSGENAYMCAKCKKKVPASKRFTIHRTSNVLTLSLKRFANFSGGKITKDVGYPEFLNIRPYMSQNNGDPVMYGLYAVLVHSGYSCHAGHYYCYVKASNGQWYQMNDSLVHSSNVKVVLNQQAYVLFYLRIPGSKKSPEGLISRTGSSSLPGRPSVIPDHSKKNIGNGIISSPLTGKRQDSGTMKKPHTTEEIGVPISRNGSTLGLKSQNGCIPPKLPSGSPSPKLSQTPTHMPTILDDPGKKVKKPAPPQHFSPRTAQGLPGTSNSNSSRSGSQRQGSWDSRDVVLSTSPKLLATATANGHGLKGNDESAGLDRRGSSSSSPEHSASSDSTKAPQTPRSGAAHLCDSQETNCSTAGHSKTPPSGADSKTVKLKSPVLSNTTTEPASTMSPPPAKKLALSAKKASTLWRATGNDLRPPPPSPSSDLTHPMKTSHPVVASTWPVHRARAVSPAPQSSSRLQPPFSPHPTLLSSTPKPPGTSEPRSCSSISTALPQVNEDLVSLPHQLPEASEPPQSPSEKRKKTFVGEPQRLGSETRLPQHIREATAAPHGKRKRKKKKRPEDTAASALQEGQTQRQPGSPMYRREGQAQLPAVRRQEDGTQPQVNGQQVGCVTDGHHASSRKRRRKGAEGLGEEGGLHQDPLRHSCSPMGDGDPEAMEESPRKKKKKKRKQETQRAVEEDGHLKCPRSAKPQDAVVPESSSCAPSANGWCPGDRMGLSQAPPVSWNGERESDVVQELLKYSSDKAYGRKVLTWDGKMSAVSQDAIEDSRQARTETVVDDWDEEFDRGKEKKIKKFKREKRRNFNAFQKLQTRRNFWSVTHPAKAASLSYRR
Summary of the method: as §1

USP38 = target: T2, USP38 (UniProt Q8NB14)
T2 sequence (whole entry): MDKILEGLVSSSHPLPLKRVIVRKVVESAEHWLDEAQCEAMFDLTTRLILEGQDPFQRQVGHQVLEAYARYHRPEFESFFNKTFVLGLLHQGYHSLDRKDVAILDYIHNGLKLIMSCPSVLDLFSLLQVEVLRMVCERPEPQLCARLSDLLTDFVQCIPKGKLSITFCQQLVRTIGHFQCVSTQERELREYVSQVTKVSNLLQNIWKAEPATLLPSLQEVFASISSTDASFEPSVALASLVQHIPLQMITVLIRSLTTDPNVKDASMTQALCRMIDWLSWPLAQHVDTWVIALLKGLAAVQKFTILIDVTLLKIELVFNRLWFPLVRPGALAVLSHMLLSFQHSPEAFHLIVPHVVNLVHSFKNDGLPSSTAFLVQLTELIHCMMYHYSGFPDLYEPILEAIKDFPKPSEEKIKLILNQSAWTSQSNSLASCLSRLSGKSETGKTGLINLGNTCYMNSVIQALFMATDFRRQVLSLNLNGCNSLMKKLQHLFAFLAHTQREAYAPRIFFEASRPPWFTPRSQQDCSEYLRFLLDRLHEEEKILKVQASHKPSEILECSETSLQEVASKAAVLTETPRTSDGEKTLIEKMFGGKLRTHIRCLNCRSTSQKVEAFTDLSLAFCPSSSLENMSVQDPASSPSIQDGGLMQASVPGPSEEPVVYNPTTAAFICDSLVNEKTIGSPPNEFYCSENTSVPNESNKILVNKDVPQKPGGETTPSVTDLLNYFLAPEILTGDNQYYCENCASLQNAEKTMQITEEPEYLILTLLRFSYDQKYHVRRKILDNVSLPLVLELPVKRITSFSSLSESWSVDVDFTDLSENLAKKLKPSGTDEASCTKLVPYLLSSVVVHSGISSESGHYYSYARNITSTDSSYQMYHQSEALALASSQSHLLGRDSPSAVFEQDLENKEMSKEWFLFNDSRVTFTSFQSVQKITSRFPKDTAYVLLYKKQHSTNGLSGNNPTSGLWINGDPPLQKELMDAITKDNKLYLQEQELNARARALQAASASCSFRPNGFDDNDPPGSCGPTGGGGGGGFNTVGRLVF
Summary of the method: as §1

USP39 = target: T3, USP39 (UniProt Q53GS9)
T3 sequence (whole entry): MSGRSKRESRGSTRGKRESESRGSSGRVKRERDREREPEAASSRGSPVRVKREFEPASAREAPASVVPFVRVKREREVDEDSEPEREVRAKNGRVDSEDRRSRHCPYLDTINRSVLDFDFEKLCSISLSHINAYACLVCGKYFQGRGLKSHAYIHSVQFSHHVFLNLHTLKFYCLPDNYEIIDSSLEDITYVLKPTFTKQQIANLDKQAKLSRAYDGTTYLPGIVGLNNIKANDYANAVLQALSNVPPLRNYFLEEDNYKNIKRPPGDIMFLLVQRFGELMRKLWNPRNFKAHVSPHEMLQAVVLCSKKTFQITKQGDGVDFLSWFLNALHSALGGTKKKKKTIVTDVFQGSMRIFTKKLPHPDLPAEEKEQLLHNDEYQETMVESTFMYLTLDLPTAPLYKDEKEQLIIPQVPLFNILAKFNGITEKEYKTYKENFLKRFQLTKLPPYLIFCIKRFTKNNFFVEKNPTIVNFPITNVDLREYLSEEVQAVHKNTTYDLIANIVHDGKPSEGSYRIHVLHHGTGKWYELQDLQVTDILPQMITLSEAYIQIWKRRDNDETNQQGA
Summary of the method: as §1

USP4 = target: T4, USP4 (UniProt Q13107)
T4 sequence (whole entry): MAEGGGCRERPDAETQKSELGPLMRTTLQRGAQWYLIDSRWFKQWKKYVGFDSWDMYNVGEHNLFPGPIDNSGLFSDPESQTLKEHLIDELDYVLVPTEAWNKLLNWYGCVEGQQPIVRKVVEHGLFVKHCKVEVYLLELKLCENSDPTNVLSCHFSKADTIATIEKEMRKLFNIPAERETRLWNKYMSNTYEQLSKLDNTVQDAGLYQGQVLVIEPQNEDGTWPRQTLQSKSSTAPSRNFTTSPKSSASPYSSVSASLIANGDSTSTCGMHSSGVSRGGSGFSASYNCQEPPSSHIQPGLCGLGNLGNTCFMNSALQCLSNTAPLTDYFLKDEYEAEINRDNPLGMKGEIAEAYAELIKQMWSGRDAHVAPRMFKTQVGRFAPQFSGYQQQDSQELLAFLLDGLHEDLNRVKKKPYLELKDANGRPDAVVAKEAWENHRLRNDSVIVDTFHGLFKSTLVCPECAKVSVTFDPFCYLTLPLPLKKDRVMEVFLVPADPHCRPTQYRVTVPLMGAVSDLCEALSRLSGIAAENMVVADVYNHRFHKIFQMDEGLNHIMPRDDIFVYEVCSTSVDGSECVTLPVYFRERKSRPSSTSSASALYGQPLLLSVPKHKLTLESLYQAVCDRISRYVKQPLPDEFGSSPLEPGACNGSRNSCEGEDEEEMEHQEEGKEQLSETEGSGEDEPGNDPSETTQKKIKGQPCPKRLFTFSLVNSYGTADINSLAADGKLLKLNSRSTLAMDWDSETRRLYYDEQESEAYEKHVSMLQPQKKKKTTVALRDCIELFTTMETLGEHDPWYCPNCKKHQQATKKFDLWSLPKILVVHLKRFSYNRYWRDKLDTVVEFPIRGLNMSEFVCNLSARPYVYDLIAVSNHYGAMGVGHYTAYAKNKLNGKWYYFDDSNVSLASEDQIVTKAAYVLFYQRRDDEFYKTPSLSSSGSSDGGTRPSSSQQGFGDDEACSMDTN
Summary of the method: as §1

Measured: log2 ratio of Biotin-Ahx-Ub-VS probe labelling

USP34, sequence (Q70CQ2 whole entry, the tested form may be a part): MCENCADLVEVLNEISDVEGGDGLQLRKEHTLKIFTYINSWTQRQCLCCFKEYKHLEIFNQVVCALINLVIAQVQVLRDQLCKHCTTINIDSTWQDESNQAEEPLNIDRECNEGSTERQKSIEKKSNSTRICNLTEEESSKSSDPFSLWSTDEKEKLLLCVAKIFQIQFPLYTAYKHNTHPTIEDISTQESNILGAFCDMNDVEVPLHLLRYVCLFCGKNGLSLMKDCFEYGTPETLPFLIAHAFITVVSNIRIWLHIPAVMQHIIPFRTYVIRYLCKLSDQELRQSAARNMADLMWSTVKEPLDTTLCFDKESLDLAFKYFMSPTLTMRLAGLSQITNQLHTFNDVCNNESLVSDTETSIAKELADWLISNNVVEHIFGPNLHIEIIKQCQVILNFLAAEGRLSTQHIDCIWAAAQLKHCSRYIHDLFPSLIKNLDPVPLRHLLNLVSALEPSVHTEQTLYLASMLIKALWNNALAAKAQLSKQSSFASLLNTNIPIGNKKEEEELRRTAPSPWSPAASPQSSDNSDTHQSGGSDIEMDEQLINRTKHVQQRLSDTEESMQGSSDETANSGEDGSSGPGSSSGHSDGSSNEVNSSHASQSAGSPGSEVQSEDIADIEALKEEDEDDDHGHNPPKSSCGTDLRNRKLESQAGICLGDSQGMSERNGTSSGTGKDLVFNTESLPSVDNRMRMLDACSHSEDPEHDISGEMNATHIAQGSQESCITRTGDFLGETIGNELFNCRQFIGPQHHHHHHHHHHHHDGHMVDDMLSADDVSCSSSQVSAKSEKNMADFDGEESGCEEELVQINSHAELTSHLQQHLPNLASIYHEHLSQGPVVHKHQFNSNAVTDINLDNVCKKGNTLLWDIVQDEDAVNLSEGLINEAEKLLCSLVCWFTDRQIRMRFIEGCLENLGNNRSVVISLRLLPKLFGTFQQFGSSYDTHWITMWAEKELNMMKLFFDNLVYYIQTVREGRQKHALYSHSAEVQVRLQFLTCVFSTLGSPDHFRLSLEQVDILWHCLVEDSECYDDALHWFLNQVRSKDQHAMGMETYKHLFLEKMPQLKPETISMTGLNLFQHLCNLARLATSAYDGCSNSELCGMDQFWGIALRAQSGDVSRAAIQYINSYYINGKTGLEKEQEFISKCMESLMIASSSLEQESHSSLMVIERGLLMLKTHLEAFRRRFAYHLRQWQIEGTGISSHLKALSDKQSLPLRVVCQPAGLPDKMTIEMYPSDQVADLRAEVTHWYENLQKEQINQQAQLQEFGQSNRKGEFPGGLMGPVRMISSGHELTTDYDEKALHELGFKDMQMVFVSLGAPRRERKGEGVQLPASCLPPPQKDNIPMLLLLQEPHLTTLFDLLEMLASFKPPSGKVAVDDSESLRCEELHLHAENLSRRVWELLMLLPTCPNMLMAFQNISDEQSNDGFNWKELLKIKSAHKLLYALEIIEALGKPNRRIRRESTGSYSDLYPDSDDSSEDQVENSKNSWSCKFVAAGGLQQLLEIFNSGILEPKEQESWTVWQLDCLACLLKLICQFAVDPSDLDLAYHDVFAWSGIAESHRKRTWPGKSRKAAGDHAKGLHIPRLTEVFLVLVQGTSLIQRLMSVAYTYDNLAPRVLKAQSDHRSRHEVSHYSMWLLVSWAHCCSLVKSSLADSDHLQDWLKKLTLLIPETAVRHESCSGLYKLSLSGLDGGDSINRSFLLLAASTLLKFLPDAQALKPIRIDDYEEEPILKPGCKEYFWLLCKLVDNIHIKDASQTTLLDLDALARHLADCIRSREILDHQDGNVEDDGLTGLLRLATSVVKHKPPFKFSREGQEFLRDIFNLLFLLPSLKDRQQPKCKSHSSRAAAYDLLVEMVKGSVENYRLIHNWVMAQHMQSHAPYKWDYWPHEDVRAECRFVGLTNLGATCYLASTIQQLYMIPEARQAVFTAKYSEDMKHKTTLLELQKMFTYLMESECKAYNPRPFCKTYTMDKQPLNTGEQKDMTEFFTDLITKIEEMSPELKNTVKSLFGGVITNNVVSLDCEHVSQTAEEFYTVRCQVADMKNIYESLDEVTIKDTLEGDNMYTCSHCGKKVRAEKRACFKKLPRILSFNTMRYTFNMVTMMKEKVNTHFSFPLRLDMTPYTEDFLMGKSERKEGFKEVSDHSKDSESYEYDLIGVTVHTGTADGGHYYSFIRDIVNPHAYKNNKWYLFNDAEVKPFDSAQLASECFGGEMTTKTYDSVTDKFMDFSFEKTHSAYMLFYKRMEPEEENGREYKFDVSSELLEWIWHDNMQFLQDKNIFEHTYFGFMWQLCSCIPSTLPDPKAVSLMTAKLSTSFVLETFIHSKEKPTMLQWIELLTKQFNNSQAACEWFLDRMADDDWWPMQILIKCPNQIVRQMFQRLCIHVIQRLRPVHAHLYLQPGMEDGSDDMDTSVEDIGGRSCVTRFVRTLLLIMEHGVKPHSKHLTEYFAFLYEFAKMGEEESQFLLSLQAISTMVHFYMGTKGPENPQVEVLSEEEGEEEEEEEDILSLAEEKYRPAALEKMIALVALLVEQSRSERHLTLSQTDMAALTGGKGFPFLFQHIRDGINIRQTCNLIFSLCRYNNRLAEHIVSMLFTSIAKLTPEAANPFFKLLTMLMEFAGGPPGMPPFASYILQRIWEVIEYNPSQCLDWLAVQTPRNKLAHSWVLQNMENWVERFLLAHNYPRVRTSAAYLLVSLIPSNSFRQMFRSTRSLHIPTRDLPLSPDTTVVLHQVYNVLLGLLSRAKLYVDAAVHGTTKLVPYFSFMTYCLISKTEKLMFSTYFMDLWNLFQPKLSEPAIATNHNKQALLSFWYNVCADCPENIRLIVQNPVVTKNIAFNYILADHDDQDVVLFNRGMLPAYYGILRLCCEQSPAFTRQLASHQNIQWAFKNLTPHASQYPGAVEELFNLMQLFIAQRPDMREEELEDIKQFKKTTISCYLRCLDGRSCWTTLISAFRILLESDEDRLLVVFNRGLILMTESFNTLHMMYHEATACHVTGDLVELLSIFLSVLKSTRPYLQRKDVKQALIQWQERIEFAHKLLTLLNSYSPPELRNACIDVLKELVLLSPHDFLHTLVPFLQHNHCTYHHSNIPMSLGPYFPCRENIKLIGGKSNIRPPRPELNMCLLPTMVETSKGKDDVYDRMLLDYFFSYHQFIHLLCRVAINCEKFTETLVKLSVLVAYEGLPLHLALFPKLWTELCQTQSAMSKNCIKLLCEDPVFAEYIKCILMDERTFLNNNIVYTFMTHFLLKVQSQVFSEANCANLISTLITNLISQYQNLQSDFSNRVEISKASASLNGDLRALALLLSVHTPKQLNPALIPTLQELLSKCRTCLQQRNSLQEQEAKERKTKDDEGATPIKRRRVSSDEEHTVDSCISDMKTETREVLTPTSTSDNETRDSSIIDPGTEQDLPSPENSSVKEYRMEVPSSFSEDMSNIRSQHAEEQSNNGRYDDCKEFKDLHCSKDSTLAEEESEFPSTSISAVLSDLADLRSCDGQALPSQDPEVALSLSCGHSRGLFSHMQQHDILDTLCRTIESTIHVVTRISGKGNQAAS

CS(=O)(=O)c1ccc(CNC(=O)CCl)cc1
inactive: USP34 -0.0991 | USP36 -0.225 | USP38 -0.0436 | USP39 0.204 | USP4 -0.0105

From the supplement of paper PMC11732987, “Enantioselective OTUD7B fragment discovery through chemoproteomics screening and high-throughput optimisation” (Communications Chemistry, 2025)
